The text below walks through data of PubChem BioAssay (Tox21).

Records with an inconclusive call do not appear. The source made the active and inactive calls. Unless noted, calls follow the shape of the dose curve; as a rule, active = well fitted curve in the direction sought with a large enough effect in the repeat runs; inconclusive = weak or mixed curves; inactive = no such curve, though single readings can be large; an effect the other way counts as inactive or inconclusive.

Assay [1] is described as follows: qHTS assay to test for compound auto fluorescence at 535 nm (green) in HEK293 cells (AID 720680).
Assay [2] is described as follows: qHTS assay to test for compound auto fluorescence at 460 nm (blue) in HEK293 cell free culture (AID 720681). The procedure, abridged:
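Test compounds were pinned into cell-free culture medium (DMEM with 10% FBS) and fluorescence was read directly at Ex/Em 405/460 nm. Signals were expressed as fluorescence equivalents of triamterene, with DMSO vehicle as control.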

A short description of assay [3]: qHTS assay to test for compound auto fluorescence at 535 nm (green) in HEK293 cell free culture (AID 720682). The procedure, abridged:
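DMEM + 10% FBS, cell-free; cpd or DMSO pinned in; Ex485/Em535 read; output as fluorescein-equivalent signal.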

A short description of assay [4]: qHTS assay to test for compound auto fluorescence at 590 nm (red) in HEK293 cell free culture (AID 720683). In short, it runs like this: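 Tox21 10K library compounds were pinned into cell-free DMEM with 10% FBS and fluorescence was read at excitation 540 nm. Activity is expressed as Rose Bengal sodium equivalency.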
Assay [5] can be described thus: qHTS assay to test for compound auto fluorescence at 590 nm (red) in HepG2 cell free culture (AID 720684). The procedure, abridged:
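Readout: intrinsic compound fluorescence at 590 nm emission after 540 nm excitation, scaled to Rose Bengal sodium. Matrix was cell-free MEM with 10% FBS; DMSO vehicle wells served as control.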

A short description of assay [6]: qHTS assay to test for compound auto fluorescence at 460 nm (blue) in HepG2 cell free culture (AID 720685). In short, it runs like this: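 Cell-free plates of MEM plus 10% FBS received 23 nL compound or DMSO vehicle; blue-channel (405/460 nm) intensity scored against triamterene as reference fluorophore.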
Assay [7] in a line: qHTS assay to test for compound auto fluorescence at 535 nm (green) in HepG2 cell free culture (AID 720686).
A short description of assay [8]: qHTS assay to test for compound auto fluorescence at 460 nm (blue) in HepG2 cells (AID 720687). In short, it runs like this:
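Cells (2,000/well in MEM with 10% FBS) attached overnight at 37 C, then were exposed to compound or DMSO for 1 hr at 37 C, 5% CO2. Fluorescence read at Ex/Em 405/460 nm, expressed as triamterene-equivalent signal.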

The target of assay [9] is Glucocorticoid receptor (Homo sapiens) (UniProt P04150). The assay is described as follows: qHTS assay to identify small molecule agonists of the glucocorticoid receptor (GR) signaling pathway (AID 720691; active = well fitted activation curve with a large enough effect in the signal ratio in the repeat runs, not every such curve was filed as active; the % refers to the signal ratio). In short, it runs like this: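 HeLa GR-bla reporter line; cells pre-incubated 4 h, compound in DMSO 18 h at 37 C; LiveBLAzer B/G FRET substrate 2 h RT; fluorescence intensity read-out.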
Sequence of Glucocorticoid receptor (Homo sapiens) (P04150 whole entry, looked up): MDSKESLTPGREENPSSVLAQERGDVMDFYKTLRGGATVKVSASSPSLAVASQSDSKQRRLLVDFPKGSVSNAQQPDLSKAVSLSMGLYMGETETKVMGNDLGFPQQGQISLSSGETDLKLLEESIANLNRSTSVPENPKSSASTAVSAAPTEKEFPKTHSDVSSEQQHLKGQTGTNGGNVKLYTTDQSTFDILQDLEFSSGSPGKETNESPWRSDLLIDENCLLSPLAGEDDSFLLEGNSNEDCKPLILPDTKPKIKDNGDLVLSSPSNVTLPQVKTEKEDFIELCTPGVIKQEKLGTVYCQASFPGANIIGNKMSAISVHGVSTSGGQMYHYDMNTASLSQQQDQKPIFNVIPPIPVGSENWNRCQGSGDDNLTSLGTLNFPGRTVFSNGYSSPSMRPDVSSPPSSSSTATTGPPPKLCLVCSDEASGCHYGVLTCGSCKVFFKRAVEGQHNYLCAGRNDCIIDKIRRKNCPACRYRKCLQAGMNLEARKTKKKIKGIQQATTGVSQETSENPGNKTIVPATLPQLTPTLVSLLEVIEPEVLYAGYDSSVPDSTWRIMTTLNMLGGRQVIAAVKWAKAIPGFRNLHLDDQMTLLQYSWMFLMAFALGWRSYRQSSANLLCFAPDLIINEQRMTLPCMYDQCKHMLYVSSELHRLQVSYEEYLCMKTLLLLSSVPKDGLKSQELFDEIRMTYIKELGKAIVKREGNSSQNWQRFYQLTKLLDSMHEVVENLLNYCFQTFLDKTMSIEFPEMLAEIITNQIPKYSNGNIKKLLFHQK

Assay [10] in a line: qHTS assay for identifying genotoxic compounds that show differential cytotoxicity against isogenic chicken DT40 cell lines with known DNA damage response pathways - wild type cell line (AID 743012). Also: nearly all actives have a fitted effect of over 60% in size. The procedure, abridged:
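CellTiter-Glo luminescence readout of viability in wild type DT40 cells after 40 h compound exposure at 37 C/5% CO2; 300 cells/well; reagent incubated 30 min at room temperature before reading.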

Assay [11] can be described thus: qHTS assay for identifying genotoxic compounds that show differential cytotoxicity against isogenic chicken DT40 cell lines with known DNA damage response pathways - Rev3 mutant cell line (AID 743014). Also: nearly all actives have a fitted effect of over 55% in size.
The nature of assay [12]: qHTS assay for identifying genotoxic compounds that show differential cytotoxicity against isogenic chicken DT40 cell lines with known DNA damage response pathways - Rad54/Ku70 mutant cell line (AID 743015). Also: nearly all actives have a fitted effect of over 60% in size. Also: potency is read from the fitted curve at half-maximal effect.
The nature of assay [13]: qHTS assay to identify small molecule antagonists of the androgen receptor (AR) signaling pathway - cell viability counter screen (AID 743033; also: nearly all actives have a fitted effect of over 45% in size).
Assay [14] can be described thus: qHTS assay to identify small molecule antagonists of the androgen receptor (AR) signaling pathway using the MDA cell line - cell viability counter screen (AID 743041; also: nearly all actives have a fitted effect of over 45% in size). In short, it runs like this: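 qHTS viability read-out; MDA-kb2 AR-luc; R1881-stimulated; 16 h exposure at 37C, 0% CO2; CellTiter-Fluor, 30 min; fluorescence intensity.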
Assay [15] can be described thus: qHTS assay to identify small molecule antagonists of the glucocorticoid receptor (GR) signaling pathway - cell viability counter screen (AID 720693). Also: nearly all actives have a fitted effect of over 55% in size.
For assay [16], the target named is Androgen receptor (Homo sapiens) (UniProt P10275). The assay is described as follows: qHTS assay to identify small molecule antagonists of the androgen receptor (AR) signaling pathway (AID 743035; active = well fitted inhibition curve with a large enough effect in the signal ratio in the repeat runs, not every such curve was filed as active; the % refers to the signal ratio). The procedure, abridged:
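AR-bla HEK293 reporter cells; 4 h settle at 37C/5% CO2; compound + R1881 agonist, 16 h at 37C; LiveBLAzer B/G FRET substrate 2 h RT; fluorescence intensity read. qHTS format.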

Assay [17] has the same target. The assay is described as follows: qHTS assay to identify small molecule agonists of the androgen receptor (AR) signaling pathway (AID 743036; active = well fitted activation curve with a large enough effect in the signal ratio in the repeat runs, with a control signal flat, not every such curve was filed as active; the % refers to the signal ratio). The procedure, abridged: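 Screening used 2,000 AR-bla HEK293 cells per well, treated 16 h at 37C with test compounds in DMSO alongside positive and DMSO-only controls; beta-lactamase activity was then read by LiveBLAzer B/G FRET fluorescence after 2 h at room temperature.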

For assay [18] the target is unchanged. The assay is described as follows: qHTS assay to identify small molecule agonists of the androgen receptor (AR) signaling pathway using the MDA cell line (AID 743040; also: nearly all actives have a fitted effect of over 20% in size). In short, it runs like this:
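Agonist activity is measured as luciferase luminescence in human MDA-kb2 cells whose MMTV reporter responds to both AR and GR. Compounds in DMSO incubate 16 h at 37C, 0% CO2, and ONE-Glo is read after 30 min.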

Assay [19] has the same target. Description: qHTS assay to identify small molecule antagonists of the androgen receptor (AR) signaling pathway using the MDA cell line (AID 743042; also: nearly all actives have a fitted effect of over 55% in size). The procedure, abridged: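 MDA-kb2 cells (human breast carcinoma, stably carrying an MMTV-luciferase reporter responsive to AR and GR) were plated at 3,000 cells/well and preincubated 5 hr at 37C, then given compound plus R1881 agonist for 16 h. ONE-Glo luminescence was read.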

Sequence of Androgen receptor (Homo sapiens) (P10275 whole entry, looked up): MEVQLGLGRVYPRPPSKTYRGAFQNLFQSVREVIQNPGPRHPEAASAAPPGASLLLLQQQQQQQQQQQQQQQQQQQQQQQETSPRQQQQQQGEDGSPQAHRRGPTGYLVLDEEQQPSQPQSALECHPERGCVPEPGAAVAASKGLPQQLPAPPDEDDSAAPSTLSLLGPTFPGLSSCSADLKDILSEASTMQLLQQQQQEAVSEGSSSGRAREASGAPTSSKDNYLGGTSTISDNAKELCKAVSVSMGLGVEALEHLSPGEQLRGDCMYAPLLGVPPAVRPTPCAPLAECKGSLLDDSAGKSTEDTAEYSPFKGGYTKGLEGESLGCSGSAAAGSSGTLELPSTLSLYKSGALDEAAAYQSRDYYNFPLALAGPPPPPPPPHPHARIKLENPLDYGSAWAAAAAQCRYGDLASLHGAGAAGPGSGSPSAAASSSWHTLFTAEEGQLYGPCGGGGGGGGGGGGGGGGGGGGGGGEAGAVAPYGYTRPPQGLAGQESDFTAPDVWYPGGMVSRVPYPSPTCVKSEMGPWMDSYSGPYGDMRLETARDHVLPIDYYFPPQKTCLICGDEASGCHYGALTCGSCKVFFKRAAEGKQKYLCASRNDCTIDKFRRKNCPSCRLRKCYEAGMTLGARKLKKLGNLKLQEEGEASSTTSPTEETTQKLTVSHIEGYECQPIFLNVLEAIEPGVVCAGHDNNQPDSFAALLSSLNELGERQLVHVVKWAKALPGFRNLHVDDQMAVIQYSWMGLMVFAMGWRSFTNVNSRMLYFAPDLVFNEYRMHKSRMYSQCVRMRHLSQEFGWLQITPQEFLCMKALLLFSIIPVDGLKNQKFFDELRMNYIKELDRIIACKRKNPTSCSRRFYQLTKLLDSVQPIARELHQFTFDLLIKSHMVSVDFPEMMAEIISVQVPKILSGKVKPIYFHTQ

Regarding `CCC(C=O)CC`, the molecule was called inactive in assay [1], in assay [2], in [3], in assay [4], in assay [5] and in [6]. The call in [7] and in assay [8] was inactive. In addition, the Potency entry in assay [9], in assay [10], in assay [11], in [12], in assay [13] and in assay [14] was “inactive” throughout.
For `CC(C)C[C@H](NC(=O)CNC(=O)[C@H](Cc1ccc(O)cc1)NC(=O)[C@H](CO)NC(=O)[C@H](Cc1c[nH]c2ccccc12)NC(=O)[C@H](Cc1cnc[nH]1)NC(=O)[C@@H]1CCC(=O)N1)C(=O)N[C@@H](CCCN=C(N)N)C(=O)N1CCC[C@H]1C(=O)NCC(N)=O` (stereo in doubt), the result in assay [1], in [2], in [3], in assay [4], in assay [5] and in [6] was inactive. The call in [7], in assay [8] and in assay [15] was inactive. Further, the Potency entry in assay [10], in assay [11], in assay [12] and in assay [13] was “inactive” throughout.
Take `O=C(/N=N/C(=O)OCc1ccccc1)OCc1ccccc1`: the result in [1], in assay [2], in [3], in assay [4], in [5] and in assay [6] was inactive. Further, the molecule was called inactive in assay [7], in assay [8] and in assay [15]. In addition, in assay [13], the Potency entry is “inactive”.
In the case of `CC(C)CCCC(C)(C)O`, the call in assay [1], in [2], in assay [3], in assay [4], in [5] and in assay [6] was inactive. Moreover, the molecule was classed as inactive in [7], in assay [8] and in assay [15]. The Potency result in [10], in assay [11], in assay [13] and in assay [14] was “inactive” throughout.
For `NC(CO)C(=O)NNCc1ccc(O)c(O)c1O` (stereo not given), the molecule was called inactive in assay [1], in [2], in assay [3], in [4], in [5] and in [6]. The molecule was called inactive in assay [7], in [8], in assay [17] and in [18]. For the same molecule, the Potency result in assay [12], in [13], in assay [16] and in assay [19] was “inactive” each time.
Regarding `CCCC/C=C/C=C\C=O`, the outcome in assay [1], in assay [2], in assay [3], in assay [4], in assay [5] and in [6] was inactive. For the same molecule, the molecule was classed as inactive in [7], in assay [8], in assay [15], in [17] and in [18]. Also, in assay [12], the Potency was 61.1 µM (active). For the same molecule, the Potency entry in assay [14] and in assay [19] was “inactive” throughout.
`CC(COC(C)(C)C)OCCCO` (stereo not given): the molecule was called inactive in assay [1], in [2], in assay [3], in [4], in [5] and in assay [6]. Also, the call in assay [7], in assay [8] and in assay [15] was inactive. The Potency result in [10], in [12], in [13] and in [14] was “inactive” each time.
With `CC1=CCC(C(C)C)=CC1`, the call in assay [1], in assay [2], in [3], in assay [4], in [5] and in assay [6] was inactive. The call in [7], in assay [8] and in assay [15] was inactive. Also, the Potency result in assay [11] and in assay [13] was “inactive” throughout.
For the molecule `C=C(C)C(=O)OCC(C)(C)COC(=O)C(=C)C`, the result in [1], in [2], in assay [3], in [4], in assay [5] and in assay [6] was inactive. Besides, the molecule was called inactive in assay [7] and in assay [8]. The Potency entry in assay [10], in [11], in assay [12], in [13] and in assay [14] was “inactive” each time.
